# In ChEMBL document CHEMBL2218924, “A broad activity screen in support of a chemogenomic map for kinase signalling research and drug discovery” (Biochem J, 2013):
# Legend:
# [1] = target: T1, Ephrin type-A receptor 3 (Homo sapiens) (UniProt P29320); conditions: at 10 µM
# T1 sequence (whole entry): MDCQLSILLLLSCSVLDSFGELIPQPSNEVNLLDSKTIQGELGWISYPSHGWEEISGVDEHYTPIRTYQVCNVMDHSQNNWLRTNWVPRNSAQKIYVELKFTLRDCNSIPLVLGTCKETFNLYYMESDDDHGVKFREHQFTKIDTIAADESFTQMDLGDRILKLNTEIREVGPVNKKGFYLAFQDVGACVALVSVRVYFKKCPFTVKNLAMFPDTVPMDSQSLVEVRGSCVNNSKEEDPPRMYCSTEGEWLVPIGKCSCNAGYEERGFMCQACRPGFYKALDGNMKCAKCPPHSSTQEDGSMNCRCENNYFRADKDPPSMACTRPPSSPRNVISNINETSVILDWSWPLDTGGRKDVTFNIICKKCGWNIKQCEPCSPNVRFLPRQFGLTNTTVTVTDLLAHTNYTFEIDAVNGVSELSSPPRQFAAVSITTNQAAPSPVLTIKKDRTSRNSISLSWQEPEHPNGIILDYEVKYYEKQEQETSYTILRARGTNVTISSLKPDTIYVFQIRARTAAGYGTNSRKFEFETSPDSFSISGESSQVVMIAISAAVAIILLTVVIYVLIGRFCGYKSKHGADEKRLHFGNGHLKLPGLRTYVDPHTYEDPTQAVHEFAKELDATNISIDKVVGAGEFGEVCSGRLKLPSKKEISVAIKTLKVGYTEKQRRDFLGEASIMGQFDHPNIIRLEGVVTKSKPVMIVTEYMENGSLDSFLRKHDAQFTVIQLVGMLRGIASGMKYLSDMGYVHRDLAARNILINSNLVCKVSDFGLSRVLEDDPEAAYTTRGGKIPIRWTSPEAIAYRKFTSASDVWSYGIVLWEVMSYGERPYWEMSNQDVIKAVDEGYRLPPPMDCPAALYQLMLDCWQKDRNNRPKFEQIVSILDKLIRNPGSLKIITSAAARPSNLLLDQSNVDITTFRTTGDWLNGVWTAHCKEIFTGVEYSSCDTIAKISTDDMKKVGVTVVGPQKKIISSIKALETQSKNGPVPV
# [2] = target: Ephrin type-A receptor 5 (Homo sapiens) (UniProt P54756); conditions: at 1 µM
# [3] = target: Ephrin type-A receptor 5 (Homo sapiens) (UniProt P54756); conditions: at 10 µM
# [4] = target: Ephrin type-A receptor 7 (Homo sapiens) (UniProt Q15375); conditions: at 1 µM
# [5] = target: Ephrin type-A receptor 7 (Homo sapiens) (UniProt Q15375); conditions: at 10 µM
# [6] = target: T2, Ephrin type-A receptor 8 (Homo sapiens) (UniProt P29322); conditions: at 1 µM
# T2 sequence (whole entry): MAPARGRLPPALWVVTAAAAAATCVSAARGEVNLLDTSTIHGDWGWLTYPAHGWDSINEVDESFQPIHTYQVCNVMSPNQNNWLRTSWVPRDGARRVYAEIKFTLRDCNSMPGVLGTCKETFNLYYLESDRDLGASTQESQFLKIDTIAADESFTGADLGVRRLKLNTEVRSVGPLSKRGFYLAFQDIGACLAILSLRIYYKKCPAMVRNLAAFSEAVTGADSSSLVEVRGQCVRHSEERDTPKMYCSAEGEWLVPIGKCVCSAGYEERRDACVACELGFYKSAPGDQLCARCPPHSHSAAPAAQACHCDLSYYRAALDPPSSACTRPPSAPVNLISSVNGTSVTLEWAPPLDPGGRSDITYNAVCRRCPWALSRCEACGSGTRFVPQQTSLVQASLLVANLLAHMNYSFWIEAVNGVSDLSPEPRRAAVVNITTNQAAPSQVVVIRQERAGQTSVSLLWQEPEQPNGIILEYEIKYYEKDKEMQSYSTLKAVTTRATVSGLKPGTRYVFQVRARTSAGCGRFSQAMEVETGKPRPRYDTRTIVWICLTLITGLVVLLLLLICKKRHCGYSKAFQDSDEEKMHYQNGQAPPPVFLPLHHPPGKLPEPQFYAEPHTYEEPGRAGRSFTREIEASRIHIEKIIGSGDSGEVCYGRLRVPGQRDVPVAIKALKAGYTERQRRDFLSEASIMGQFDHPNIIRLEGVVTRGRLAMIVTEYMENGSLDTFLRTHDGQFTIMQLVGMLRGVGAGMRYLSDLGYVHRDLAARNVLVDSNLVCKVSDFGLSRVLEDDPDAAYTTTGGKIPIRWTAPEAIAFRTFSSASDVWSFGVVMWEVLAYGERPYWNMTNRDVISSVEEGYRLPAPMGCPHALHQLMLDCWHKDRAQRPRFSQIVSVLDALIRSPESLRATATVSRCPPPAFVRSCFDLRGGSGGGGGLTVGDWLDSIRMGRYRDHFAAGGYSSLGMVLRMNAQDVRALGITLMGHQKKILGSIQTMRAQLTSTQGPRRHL
# [7] = target: T2, Ephrin type-A receptor 8 (Homo sapiens); conditions: at 10 µM
# [8] = target: T3, Ephrin type-B receptor 1 (Homo sapiens) (UniProt P54762); conditions: at 1 µM
# T3 sequence (whole entry): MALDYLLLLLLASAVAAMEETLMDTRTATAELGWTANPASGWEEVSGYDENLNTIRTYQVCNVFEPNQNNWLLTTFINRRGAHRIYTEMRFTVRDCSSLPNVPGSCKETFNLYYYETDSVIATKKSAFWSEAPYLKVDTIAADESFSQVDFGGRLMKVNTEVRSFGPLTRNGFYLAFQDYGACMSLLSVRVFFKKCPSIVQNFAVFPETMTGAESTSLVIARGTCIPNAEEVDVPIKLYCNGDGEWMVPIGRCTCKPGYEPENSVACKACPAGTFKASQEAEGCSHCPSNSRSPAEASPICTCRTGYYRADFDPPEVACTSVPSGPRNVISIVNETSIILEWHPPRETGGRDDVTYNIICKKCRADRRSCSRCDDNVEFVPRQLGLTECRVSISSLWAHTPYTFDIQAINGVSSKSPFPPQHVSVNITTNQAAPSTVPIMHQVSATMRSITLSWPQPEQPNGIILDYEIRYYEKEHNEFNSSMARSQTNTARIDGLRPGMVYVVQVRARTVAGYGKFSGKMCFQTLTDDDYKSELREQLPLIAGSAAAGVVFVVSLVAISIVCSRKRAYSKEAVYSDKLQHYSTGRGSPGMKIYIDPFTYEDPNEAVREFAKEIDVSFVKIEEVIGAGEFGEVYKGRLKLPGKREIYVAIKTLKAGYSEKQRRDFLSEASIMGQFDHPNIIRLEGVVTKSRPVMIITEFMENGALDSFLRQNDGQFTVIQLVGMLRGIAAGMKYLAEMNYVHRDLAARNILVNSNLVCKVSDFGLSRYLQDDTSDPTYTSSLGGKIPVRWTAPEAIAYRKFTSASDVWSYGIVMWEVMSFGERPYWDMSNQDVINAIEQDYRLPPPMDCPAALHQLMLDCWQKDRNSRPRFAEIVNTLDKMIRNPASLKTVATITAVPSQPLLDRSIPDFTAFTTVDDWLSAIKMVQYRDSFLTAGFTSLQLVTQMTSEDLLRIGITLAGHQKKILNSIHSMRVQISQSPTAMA
# [9] = target: T3, Ephrin type-B receptor 1 (Homo sapiens); conditions: at 10 µM
# [10] = target: T4, Ephrin type-B receptor 2 (Homo sapiens) (UniProt P29323); conditions: at 1 µM
# T4 sequence (whole entry): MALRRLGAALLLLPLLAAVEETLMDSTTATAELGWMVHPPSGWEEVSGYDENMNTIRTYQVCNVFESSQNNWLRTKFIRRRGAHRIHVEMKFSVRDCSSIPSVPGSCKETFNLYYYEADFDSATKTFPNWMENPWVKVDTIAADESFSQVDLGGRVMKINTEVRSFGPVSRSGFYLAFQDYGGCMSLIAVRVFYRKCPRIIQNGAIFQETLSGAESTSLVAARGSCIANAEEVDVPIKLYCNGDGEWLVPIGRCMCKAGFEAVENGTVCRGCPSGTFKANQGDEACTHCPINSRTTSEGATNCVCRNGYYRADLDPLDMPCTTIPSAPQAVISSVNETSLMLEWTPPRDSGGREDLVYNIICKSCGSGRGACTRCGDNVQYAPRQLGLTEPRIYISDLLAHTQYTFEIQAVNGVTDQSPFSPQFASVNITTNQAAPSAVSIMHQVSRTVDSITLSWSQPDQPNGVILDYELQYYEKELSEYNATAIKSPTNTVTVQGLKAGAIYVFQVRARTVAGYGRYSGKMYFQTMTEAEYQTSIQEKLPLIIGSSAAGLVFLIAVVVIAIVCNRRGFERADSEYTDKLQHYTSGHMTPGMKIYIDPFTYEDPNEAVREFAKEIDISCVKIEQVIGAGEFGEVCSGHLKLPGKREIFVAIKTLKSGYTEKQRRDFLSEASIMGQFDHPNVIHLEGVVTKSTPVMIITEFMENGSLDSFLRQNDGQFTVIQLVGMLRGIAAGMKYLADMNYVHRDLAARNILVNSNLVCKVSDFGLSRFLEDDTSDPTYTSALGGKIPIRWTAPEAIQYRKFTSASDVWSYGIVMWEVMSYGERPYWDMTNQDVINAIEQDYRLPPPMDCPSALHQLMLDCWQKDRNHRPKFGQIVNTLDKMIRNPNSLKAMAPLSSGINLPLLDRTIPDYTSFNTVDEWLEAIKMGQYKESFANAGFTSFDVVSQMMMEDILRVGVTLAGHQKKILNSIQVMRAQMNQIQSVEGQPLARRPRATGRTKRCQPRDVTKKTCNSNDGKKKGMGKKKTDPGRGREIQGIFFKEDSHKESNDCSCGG
# [11] = target: T4, Ephrin type-B receptor 2 (Homo sapiens); conditions: at 10 µM
# [12] = target: T5, Ephrin type-B receptor 3 (Homo sapiens) (UniProt P54753); conditions: at 1 µM
# T5 sequence (whole entry): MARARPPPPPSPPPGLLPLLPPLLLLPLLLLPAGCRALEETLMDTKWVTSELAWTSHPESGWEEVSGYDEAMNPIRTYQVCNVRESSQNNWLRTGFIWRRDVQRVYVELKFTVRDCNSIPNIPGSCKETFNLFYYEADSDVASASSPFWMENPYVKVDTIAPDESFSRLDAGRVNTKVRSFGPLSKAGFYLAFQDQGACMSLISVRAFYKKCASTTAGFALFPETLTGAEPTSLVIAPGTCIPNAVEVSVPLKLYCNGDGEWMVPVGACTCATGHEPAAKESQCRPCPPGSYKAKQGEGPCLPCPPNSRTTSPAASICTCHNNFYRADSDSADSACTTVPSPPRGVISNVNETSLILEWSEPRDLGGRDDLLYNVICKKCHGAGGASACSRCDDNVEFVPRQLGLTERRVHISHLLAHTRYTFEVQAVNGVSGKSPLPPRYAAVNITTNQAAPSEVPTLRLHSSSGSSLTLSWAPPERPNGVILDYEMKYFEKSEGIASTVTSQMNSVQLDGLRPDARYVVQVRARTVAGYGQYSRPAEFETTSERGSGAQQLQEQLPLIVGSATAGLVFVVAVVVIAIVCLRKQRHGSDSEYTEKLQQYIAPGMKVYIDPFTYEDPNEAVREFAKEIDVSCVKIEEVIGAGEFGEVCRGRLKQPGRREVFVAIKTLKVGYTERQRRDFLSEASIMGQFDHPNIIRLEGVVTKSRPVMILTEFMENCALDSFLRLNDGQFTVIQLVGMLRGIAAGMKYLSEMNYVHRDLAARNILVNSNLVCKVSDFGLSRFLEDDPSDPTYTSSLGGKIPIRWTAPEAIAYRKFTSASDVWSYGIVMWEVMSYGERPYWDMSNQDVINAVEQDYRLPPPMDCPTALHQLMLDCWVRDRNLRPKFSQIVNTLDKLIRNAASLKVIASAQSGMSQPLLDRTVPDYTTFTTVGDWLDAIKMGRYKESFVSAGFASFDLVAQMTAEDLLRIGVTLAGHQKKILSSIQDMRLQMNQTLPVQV
# [13] = target: T5, Ephrin type-B receptor 3 (Homo sapiens); conditions: at 10 µM
# [14] = target: T6, Ephrin type-B receptor 4 (Homo sapiens) (UniProt P54760); conditions: at 1 µM
# T6 sequence (whole entry): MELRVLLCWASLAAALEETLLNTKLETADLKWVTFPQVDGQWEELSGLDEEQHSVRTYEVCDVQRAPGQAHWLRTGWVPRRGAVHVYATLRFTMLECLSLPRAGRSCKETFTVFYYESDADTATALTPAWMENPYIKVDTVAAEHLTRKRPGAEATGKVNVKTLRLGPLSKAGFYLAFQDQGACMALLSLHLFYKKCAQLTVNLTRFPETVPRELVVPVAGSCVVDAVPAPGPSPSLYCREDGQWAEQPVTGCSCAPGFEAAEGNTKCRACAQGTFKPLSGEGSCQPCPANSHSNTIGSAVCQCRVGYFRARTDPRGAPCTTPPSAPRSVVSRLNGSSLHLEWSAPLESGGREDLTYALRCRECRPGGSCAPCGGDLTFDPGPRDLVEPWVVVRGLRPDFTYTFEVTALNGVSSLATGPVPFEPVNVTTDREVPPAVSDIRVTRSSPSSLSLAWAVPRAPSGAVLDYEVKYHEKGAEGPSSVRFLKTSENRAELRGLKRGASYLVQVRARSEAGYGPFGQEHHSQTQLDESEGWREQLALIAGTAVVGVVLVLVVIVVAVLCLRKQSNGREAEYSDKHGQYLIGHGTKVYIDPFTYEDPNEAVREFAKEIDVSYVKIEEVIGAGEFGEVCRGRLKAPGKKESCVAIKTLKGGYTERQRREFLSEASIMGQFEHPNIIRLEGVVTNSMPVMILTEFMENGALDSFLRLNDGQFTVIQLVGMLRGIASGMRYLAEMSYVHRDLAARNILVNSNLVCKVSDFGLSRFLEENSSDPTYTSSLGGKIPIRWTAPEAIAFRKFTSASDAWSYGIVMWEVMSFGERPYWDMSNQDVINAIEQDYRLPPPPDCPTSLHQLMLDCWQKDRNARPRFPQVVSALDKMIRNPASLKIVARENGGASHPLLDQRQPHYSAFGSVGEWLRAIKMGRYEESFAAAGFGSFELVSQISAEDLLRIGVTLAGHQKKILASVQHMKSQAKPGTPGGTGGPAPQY
# [15] = target: T6, Ephrin type-B receptor 4 (Homo sapiens); conditions: at 10 µM
# [16] = target: Receptor tyrosine-protein kinase erbB-4 (Homo sapiens) (UniProt Q15303); conditions: at 1 µM
# [17] = target: Receptor tyrosine-protein kinase erbB-4 (Homo sapiens) (UniProt Q15303); conditions: at 10 µM
# [18] = target: Focal adhesion kinase 1 (Homo sapiens) (UniProt Q05397); conditions: at 1 µM
# Focal adhesion kinase 1 (Homo sapiens), sequence (Q05397 2-1052 limits assumed): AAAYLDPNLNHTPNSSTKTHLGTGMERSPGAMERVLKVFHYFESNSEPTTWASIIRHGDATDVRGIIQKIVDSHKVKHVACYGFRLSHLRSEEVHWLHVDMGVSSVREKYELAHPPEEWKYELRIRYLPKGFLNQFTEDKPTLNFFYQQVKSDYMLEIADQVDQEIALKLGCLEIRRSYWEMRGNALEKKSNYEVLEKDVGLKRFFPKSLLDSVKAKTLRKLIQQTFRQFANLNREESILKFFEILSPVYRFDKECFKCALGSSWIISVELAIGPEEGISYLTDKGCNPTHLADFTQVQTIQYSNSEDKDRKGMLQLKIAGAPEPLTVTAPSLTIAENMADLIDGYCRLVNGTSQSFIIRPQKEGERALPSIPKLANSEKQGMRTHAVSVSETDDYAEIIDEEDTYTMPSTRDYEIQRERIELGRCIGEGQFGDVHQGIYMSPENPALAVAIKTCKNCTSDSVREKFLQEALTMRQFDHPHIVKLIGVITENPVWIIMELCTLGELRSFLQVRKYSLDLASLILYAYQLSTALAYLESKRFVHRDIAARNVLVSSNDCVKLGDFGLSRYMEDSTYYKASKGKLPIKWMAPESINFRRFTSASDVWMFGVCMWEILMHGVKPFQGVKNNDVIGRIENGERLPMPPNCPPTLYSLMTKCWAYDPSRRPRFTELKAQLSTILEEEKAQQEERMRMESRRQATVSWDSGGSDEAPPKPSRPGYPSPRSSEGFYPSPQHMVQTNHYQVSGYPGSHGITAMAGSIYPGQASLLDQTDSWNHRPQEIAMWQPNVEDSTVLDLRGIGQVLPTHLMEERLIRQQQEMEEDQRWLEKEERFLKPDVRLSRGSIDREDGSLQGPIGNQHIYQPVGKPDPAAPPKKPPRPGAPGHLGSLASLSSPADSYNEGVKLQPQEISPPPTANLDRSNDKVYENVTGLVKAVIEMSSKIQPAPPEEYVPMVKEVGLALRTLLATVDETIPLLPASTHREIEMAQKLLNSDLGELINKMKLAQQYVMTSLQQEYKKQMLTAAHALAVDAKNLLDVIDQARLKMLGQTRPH
# Ephrin type-A receptor 7 (Homo sapiens), sequence (Q15375 28-998 limits assumed): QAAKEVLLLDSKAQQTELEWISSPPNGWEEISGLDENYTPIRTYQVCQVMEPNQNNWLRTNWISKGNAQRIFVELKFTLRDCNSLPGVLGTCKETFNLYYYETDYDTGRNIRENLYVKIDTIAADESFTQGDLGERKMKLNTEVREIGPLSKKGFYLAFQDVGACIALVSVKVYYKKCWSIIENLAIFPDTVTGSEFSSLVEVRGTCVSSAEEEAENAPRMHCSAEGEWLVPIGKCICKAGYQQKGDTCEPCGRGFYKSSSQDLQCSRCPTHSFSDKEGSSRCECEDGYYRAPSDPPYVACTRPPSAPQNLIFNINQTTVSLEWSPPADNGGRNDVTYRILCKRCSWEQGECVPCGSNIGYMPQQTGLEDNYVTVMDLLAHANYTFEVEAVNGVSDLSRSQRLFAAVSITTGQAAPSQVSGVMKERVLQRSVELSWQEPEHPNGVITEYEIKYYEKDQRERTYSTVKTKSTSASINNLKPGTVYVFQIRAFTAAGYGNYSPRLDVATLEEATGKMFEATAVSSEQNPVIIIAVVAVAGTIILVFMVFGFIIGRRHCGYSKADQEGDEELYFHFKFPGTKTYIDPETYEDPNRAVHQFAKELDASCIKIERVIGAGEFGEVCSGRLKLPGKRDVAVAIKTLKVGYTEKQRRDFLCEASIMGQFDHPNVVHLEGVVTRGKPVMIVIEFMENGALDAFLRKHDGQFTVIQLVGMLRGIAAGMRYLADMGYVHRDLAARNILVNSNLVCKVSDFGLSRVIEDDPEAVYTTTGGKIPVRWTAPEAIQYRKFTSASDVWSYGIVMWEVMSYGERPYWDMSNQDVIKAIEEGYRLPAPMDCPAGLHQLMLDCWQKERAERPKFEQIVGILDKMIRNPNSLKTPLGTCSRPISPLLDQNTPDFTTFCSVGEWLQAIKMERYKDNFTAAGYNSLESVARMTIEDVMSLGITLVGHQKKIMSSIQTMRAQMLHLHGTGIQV
# Receptor tyrosine-protein kinase erbB-4 (Homo sapiens), sequence (Q15303 whole entry): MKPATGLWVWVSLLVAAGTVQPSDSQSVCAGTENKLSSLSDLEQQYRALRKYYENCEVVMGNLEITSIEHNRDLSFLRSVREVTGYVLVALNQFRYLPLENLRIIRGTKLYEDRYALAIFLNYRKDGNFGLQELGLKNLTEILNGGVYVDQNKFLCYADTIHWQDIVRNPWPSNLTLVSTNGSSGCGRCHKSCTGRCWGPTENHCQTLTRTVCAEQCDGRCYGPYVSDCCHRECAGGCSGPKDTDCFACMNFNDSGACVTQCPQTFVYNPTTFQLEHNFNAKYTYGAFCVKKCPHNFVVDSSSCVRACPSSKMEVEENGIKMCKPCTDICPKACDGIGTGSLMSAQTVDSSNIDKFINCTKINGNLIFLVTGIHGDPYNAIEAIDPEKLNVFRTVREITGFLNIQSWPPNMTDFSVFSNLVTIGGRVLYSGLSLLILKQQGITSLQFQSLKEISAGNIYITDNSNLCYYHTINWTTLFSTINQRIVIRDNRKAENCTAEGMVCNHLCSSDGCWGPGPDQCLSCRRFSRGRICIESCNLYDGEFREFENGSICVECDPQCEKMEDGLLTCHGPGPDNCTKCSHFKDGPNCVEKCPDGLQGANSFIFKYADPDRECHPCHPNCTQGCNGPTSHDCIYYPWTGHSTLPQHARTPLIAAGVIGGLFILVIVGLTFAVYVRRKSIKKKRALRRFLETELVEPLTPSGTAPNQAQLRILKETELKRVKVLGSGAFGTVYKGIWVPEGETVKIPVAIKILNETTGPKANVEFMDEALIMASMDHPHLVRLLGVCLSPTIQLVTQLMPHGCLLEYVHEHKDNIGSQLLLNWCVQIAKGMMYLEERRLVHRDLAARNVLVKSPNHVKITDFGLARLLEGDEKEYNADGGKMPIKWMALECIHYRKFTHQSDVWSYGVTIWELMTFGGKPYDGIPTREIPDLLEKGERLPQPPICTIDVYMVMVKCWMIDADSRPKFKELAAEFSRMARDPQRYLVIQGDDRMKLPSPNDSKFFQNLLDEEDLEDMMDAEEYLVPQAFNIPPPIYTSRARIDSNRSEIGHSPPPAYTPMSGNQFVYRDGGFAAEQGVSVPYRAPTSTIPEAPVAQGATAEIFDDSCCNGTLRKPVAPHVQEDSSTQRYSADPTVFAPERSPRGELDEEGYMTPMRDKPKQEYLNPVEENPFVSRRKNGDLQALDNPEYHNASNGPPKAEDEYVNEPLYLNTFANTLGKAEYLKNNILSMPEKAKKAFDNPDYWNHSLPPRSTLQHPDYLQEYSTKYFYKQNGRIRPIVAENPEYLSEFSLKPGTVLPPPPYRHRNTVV
# Ephrin type-A receptor 5 (Homo sapiens), sequence (P54756 whole entry): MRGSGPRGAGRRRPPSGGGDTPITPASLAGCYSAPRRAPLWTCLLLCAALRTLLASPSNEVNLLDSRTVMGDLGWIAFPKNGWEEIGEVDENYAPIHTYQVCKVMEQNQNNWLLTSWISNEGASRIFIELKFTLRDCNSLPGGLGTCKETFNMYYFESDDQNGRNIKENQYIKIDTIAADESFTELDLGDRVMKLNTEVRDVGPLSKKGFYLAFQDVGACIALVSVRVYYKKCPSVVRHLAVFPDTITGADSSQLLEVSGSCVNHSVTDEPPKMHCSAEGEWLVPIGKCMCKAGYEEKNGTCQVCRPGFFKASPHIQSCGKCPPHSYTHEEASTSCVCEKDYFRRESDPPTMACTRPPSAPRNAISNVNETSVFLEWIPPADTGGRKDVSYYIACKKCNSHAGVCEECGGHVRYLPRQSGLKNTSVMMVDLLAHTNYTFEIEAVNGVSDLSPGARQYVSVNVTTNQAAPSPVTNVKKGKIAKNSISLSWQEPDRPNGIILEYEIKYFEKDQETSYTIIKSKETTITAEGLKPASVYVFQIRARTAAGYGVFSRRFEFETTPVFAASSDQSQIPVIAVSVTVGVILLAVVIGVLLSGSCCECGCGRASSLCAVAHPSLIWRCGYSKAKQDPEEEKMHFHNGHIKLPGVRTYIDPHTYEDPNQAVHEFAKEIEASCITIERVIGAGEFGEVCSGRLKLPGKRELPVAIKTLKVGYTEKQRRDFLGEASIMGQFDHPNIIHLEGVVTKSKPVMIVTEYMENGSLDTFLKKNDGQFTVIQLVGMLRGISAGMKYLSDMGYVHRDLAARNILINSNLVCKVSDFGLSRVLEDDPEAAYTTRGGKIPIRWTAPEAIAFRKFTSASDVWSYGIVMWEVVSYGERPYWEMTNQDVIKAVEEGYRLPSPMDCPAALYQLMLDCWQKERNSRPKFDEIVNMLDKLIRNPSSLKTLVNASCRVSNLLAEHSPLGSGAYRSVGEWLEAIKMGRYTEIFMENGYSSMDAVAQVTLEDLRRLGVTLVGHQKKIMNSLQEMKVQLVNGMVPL
compound,measurement,setting,value
O=C1Nc2ccccc2/C1=C1/Nc2ccccc2/C1=N\OCCC(O)CO (stereo not drawn),residual activity,[1],6%
same,residual activity,[2],59%
same,residual activity,[3],23%
same,residual activity,[4],58%
same,residual activity,[5],10%
same,residual activity,[6],72%
same,residual activity,[7],32%
same,residual activity,[8],56%
same,residual activity,[9],8%
same,residual activity,[10],82%
same,residual activity,[11],12%
same,residual activity,[12],117% (inactive)
same,residual activity,[13],112%
same,residual activity,[14],49%
same,residual activity,[15],4%
same,residual activity,[16],107%
same,residual activity,[17],105%
same,residual activity,[18],16%
